In the library only some 3% were active in any assay of this set; here they are far more common.
SNCA viab count – GF-AFC viability counterscreen for inhibitors of alpha-synuclein gene (SNCA) expression | actives 0.12% (n = 150,000) | HEK-293-SNCA-luc viability, GF-AFC fluorescence, 24 h | Potency, µM (doses to about 57.1 µM), for the others: top-dose activity change, negative = cytotoxicity, hits mostly cytotoxic;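 note: potency is the fitted concentration of half-maximal effect; 0% = DMSO-treated cells and -100% = medium-only wells without cells; nearly all actives have a fitted effect of over 30% in size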
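Cytotoxicity counterscreen: after 24 h compound treatment of genome-edited SNCA-luciferase HEK-293 cells, live-cell protease substrate GF-AFC read by fluorescence after 30 min; activity scaled between DMSO (0%) and medium-only (-100%), curves Hill-fitted.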
IP6K1 inhibitor – Primary qHTS assay for small molecule inhibitors of Inositol hexaphosphate kinase 1 (IP6K1). Inositol hexakisphosphate kinase 1 (Homo sapiens), Q92551. IP6K1 kinase, ADP-Glo luminescence, 2 h; stronger effect = lower value. activity change, % (series mostly up to about 58 µM). actives 0.81% (n = 140,000); in the data active = activity change below about -25%; note: % is set by controls: 0 for no effect and ±100 for the full control effect
Target sequence (Q92551 whole entry, looked up): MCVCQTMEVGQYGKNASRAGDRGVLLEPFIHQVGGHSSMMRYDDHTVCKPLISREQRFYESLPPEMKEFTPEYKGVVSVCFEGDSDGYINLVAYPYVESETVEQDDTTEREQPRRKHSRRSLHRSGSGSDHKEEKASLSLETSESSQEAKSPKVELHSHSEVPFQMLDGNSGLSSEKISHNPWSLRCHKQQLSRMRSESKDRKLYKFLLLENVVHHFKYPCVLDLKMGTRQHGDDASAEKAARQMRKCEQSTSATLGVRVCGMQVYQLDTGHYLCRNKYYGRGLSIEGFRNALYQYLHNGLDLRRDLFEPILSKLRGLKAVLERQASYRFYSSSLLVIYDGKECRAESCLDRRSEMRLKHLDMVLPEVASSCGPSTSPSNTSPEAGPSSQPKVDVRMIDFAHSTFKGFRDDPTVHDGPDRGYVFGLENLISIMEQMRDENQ
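ADP-Glo luminescence measures ADP made by human IP6K1 during a 2 h RT reaction with ATP/IP6 (mix at 1.3 mM/130 uM); top library doses 57.5 and 19.1 uM final.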
SNCA expr inhib – Primary qHTS assay for inhibitors of alpha-synuclein gene (SNCA) expression; Potency, µM (top dose mostly 57.2 µM), without a hit: top-dose activity change, negative = inhibition, most hits filed as inhibitors; HEK-293 SNCA-luciferase knock-in, luminescence, 24 h; actives 0.17% (n = 140,000);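 note: potency is the fitted concentration of half-maximal effect; plate controls were DMSO cells for no effect and cell-free wells for full effect; nearly all actives have a fitted effect of over 45% in size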
KDM5B inh – Primary screen for KDM5B Histone Demethylases FDH-coupled qHTS. KDM5B demethylase, FDH-coupled NADH fluorescence (FDH is formaldehyde dehydrogenase). Potency, µM (top dose mostly 57.7 µM), usual class: inhibitors. Lysine-specific demethylase 5B (Homo sapiens), Q9UGL1. actives 2.6% (n = 220,000); note: potency is the fitted concentration of half-maximal effect; 0% is about no effect; nearly all actives have a fitted effect of over 70% in size
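qHTS format, multiple compound concentrations. Buffer 50 mM HEPES pH 7.5/0.01% Tween-20; 200 nM KDM5BΔAP final; 10 min compound preincubation; substrate-mix levels 12.5 µM peptide, 25 µM α-KG, 0.25 mM NAD⁺; 30 min RT; ΔRFU.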
Starred values were filed as active, the others as inactive; i = inactive; ? = inconclusive; / = not tested or not shown; [ ] = another dose, or the depositor's remark. Unless noted, calls come from the whole dose curve; as a rule, active = well fitted curve in the direction sought with a large enough effect; inconclusive = small, poorly fitted or top-dose-only effect, or another doubt; inactive = no such curve, though single readings can be large; an effect the other way counts as inactive or inconclusive.

SMILES | SNCA viab count | IP6K1 inhibitor | SNCA expr inhib | KDM5B inh
COc1ccc(-c2cc(-c3cccc(NC(C)=O)c3)cn3cncc23)cn1 | -7%[87.6 µM] | -12 | 9%[87.6 µM] | ?
COc1ccc(-c2nc(C3CC(=O)N(c4ccc(C)cc4)C3)no2)c(OC)c1 (stereo unspecified) | -8% | 0 | ? | 25µM*
O=c1ncn(CC2CC2)c2ccc(-c3ccc(F)cc3)nc12 | 4%[87.6 µM] | 9 | 77%[87.6 µM] | 35µM*
O=C(NC(=O)c1ccc(F)cc1)Nc1ccc(-c2cc(C(F)(F)F)nn2-c2ccccc2)cc1 | 2% | 24 | 2% | ?
O=C(NC1CC1)c1cc(C2CC2)nc2onc(C3CCNCC3)c12 | 1% | 10 | 15% | ?
O=C1CCCN1CC1CCN(C(=O)c2ccc(N3CC[C@H](O)C3)nc2)CC1 | -1% | 44 | 2% | ?
COc1cccc([S+](=O)([O-])NC2CCN(c3ccc4nnc(-c5ccccc5)n4n3)CC2)c1 | / | -12 | / | /
COC(=O)CNC(=O)c1nc(-c2ccc(Cl)cc2)c2ccccn12 | ? | 4 | 43%[87.6 µM] | 20µM*
c1ccc(CNc2cc3c(cn2)CN(Cc2cccnc2)CCN3)cc1 | -29%[87.6 µM] | -22 | 81%[87.6 µM] | ?
O=c1n(-c2ccc([N+](=O)[O-])cc2)nc2n1CCN(Cc1ccc(OC(F)(F)F)cc1)C2 | -3% | 7 | -19% | ?
CC1(C(=O)N2CCOCC2)CN(Cc2ccccc2)Cc2ccc(Nc3ccccc3)nc21 (stereo unspecified) | -25% | -5 | -26% | 28µM*
COc1ccc2[nH]c(C(=O)NCC(=O)N3CCCCCCNC(=O)CC3c3ccccc3)cc2c1 (stereo unspecified) | -17% | 14 | -13% | 16µM*
Cc1ccc(F)cc1-c1nccc2c(=O)cc(N(C)C)oc12 | 6%[87.6 µM] | -8 | 2%[87.6 µM] | 40µM*
O=[S+]([O-])(NC1CCCN(c2ccc3nnc(-c4ccccc4)n3n2)C1)c1ccccc1 (stereo unspecified) | / | -3 | / | /
O=C(c1cccc2[nH]ccc12)N1CCC(c2noc(C3CC3)n2)C1 (stereo unspecified) | -1% | 5 | 5% | 22µM*
COc1ccccc1-c1nc(C(=O)N2CCC(C#N)CC2)n2ccccc12 | 2% | 9 | -7% | 28µM*
COc1ccc(-c2cc(-c3cccnc3)cn3cncc23)cc1 | -18%[87.6 µM] | 0 | -6%[87.6 µM] | 40µM*
CCC(C)C(=O)Nc1c(C(=O)OC)n(CC2CCCO2)c2ncc(NC(C)CO)cc12 (stereo unspecified) | 15% | 12 | 11% | 28µM*
Cc1nnc(CN(C)c2ccc(-c3nc(-c4cccc(Cl)c4)no3)cn2)o1 | -4% | -3 | 57% | 28µM*
COCCNC(=O)CC(c1ccc(Cl)cc1)c1c[nH]c2ccc([N+](=O)[O-])cc12 (stereo unspecified) | -3% | 0 | 5% | i
CSc1ccccc1-c1nc(C2CCOC2)no1 (stereo unspecified) | -11% | -2 | 59% | 28µM*
CCN(Cc1ccccc1)C(=O)c1cc2c(N3CCCC3)nc(C)cn2n1 | -1% | -1 | -21% | 25µM*
N#Cc1cccc(-c2cn3c(n2)N(C(=O)c2cccnc2)CCC3)c1 | 2% | 10 | -4% | 35µM*
CS(=O)(=O)N1CCC2(CC1)CN(c1cccc(F)c1)C2c1ccccc1 (stereo unspecified) | 1% | 1 | -29% | /
COc1ccc2nc([C@H]3CCN(Cc4ccncc4)C3)[nH]c2c1 | 3%[87.6 µM] | -9 | 21%[87.6 µM] | 35µM*
SMILES | SNCA viab count | IP6K1 inhibitor | SNCA expr inhib | KDM5B inh
N#Cc1cccc(-c2cn3c(n2)N(C(=O)CC2CCNCC2)CCC3)c1 | -1% | 12 | 6% | ?
O=C(CCC1CCCN(S(=O)(=O)c2ccccc2)C1)NCC1CC1 (stereo unspecified) | -5% | -2 | 7% | 20µM*
CCCCCN1CCc2ccccc2OCC(=O)N(C)[C@@H](Cc2ccc(OCCO)cc2)C1=O | / | 7 | / | /
O=C(NCC1Cn2cccc2CN1Cc1ccccc1)Nc1ccccc1 (stereo unspecified) | 2% | -10 | -1% | /
CCn1cc(S(=O)(=O)N2CC3(CCCCC3)CC2COc2ccc(OC)cc2)cn1 (stereo unspecified) | -20% | 14 | ? | /
COc1ccccc1-c1cccc(CN2CCC(NC(=O)c3ccccn3)CC2)c1 | 1% | -1 | -6% | /

High-throughput results from PubChem.
